The first assay concerns the target MCM6. In words: pooled miR-30 sensor sort-seq; sequence = guide strand. Particulars: shRNA.
For the sequence TTACACATGAAAACAAAGGTAT, the sensor-assay potency score (higher = more potent) was -0.0386.
Take TAGAACATGATCATAGTGTGTG: the sensor-assay potency score (higher = more potent) was determined as 0.881.
Still for that read-out and setting: the same measure for TTTGGTTCCAACTTCACTGGGA: 1.01.
TAAAGTCACACTTGTCACCAGC registered a sensor-assay potency score (higher = more potent) of -0.442.
With ATATCTTCTGATATCATCGAGG, the sensor-assay potency score (higher = more potent) was -0.536.
Sequence ATGAATAGCAACTTGATCCCGC registered a sensor-assay potency score (higher = more potent) of 0.187.
Still for that read-out and setting: the value for TAGATTTTTATCTTGACTCATC was -0.898; that for TACAACACACACCATTATCAGC was -1.14; that for TTGATCTAGATTGACATCAGGT was 0.643.
With TTGATTTATGTCTTCATTGTAG, the sensor-assay potency score (higher = more potent) is -0.457.
On the same count and under the same terms, the value for TATCTCTGATTCGATTTCCTTC was -0.514.

Another assay has as its target MED17. The description is as above. The note with it: shRNA.
Consider TTGCTGAACTGCATGTACCTGG, for which the sensor-assay potency score (higher = more potent) was 0.418.
Still for that read-out and setting: the same measure for TCTATGTACAACTCGAATCTGC: -0.242.
On the same count and under the same terms, the value for TTTTATTCCACTGAACTTCTTT was 0.579.
Still for that read-out and setting: the value for TATTATTTTACATCTTGTCATA was -1.34; that for TTTACATAAGAGAACATTCTGT was -0.192; that for TTTATGAAACTCTCTAATCAGT was -0.898.
In the case of TTCAGGTATCTTTTTATCCAGA, the sensor-assay potency score (higher = more potent) was -0.5.
The sequence TACACTAGGTGTCTCAACTGGT showed a sensor-assay potency score (higher = more potent) of 0.232.
Still for that read-out and setting: the same measure for TATCTTTTTATCCAGATCGAGA: -1.18; for TATTACTGCACAGTCATCTTAC: -0.307; for TTCTGTAGCTCAGATCTCCGAG: 0.121.
Same read-out and setting: the same measure for TTATCTTGTAAAACATCACTTT: -0.0835.

In a further assay the target is MED28. The assay is described as above. Particulars: shRNA.
As for TAGTTCTGACACATCCTCTTTG, the sensor-assay potency score (higher = more potent) was -0.787.
Same read-out and setting: the value for TAAGAAAAAACATTCTGTCTGT was 0.366.
Same read-out and setting: the value for TTCGAATTTCTTCCTGATCGGT was -0.329.
On the same count and under the same terms, the value for TCGTCCACCAAAGTACTGCTGG was -0.123; that for TAAAATGAACTCATTATCTGGC was 0.719; that for TCGAATTTCTTCCTGATCGGTG was -0.612.
The sequence TAACTTGCTCTGGTTTCTGGAC came in with a sensor-assay potency score (higher = more potent) of -0.587.
Turning to TTAGTTCTGACACATCCTCTTT, the sensor-assay potency score (higher = more potent) is -0.943.
Same read-out and setting: the value for TTCCGCTGTAATTCATTCCTTA was 0.0365; that for TGTCTGTCTTGCAATATCCAGA was -0.689; that for TTTGTAAGAAAAAACATTCTGT was 0.226.

The target in the next assay is MED31. The description is as above. The note with it: shRNA.
The sequence TAAATTTCGCACACTGAGCATT came in with a sensor-assay potency score (higher = more potent) of -1.04.
TTGTCTTTGAAGTAACCTCTTT had a sensor-assay potency score (higher = more potent) of -0.371.
Sequence TTGGAGCAGCTCTAACATGTGT had a sensor-assay potency score (higher = more potent) of -0.598.
The same measure, in the same setting: the value for TTGCACAAATTCCAACTCCAAC was -1.8.
The same measure, in the same setting: the value for TTTGCTGTTGCTGCTCTGCCAA was -0.936; that for TTGCTGTTGCTGCTCTGCCAAG was -1.72.

The values are drawn from the OligoGym collection.
Note: reference of the scale not given here.
